The source of these data is article PMC5700166.

Changes are numbered by the printed parent chain.

Experiment in all cases: protein-binding microarray (PBM); PBM: ~300 nM protein, 6 mM HEPES pH 7.8, 80 mM KCl, 0.5 mM EDTA, 0.5 mM EGTA, 6% glycerol, 35 ng/ul poly-dIdC, 1% milk, 1 h, room temperature; Ap Aiptasia and Nv Nematostella (sea anemones) / Co Capsaspora / Aq Amphimedon (sponge) / Dm Drosophila / Hu human; RHD is the Rel homology domain; high values mean tight binding
Common to all, as to details: dsDNA, one strand shown

One test addresses T1, GST-Ap-NF-kB RHD (Exaiptasia pallida (Aiptasia), UniProt A0A913YAJ5 2-422).
T1 sequence: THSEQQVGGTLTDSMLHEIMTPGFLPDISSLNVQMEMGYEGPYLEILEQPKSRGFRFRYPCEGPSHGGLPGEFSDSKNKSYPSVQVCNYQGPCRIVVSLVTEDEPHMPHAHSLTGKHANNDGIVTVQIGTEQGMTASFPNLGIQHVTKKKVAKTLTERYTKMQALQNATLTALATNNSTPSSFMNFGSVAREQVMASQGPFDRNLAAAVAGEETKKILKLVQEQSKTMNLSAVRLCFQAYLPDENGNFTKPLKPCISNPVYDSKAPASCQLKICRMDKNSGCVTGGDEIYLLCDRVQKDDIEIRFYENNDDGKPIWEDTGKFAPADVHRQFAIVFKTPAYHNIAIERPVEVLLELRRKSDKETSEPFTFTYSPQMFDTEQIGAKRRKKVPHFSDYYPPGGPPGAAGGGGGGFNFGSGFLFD

Test [1] addresses T2, GST-Nv-NF-kB (Cys allele) (Nematostella vectensis, UniProt E5G601 2-411).
T2 sequence: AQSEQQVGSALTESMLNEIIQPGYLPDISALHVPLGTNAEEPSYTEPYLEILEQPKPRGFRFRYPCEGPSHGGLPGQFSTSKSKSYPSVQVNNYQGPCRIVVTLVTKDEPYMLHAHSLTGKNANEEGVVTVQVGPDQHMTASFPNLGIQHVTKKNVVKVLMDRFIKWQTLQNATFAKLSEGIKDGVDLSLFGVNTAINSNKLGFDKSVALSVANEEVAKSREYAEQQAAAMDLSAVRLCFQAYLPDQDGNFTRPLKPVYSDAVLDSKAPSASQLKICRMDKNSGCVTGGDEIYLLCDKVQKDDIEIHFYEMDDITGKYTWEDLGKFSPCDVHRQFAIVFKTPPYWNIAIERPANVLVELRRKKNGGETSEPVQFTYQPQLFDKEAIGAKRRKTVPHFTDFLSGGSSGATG

Test [2] has as its target T3, GST-Nv-NF-kB (Ser allele) (Nematostella vectensis, UniProt A7UNT2 2-411).
T3 sequence: T2 sequence with Q21R, C66S, S207N, E215Q, V217A, E225K, A268E, D399E

For another test, the target named is T4, GST-Co-NF-kB (Capsaspora owczarzaki, UniProt F1ARL5 200-546).
T4 sequence: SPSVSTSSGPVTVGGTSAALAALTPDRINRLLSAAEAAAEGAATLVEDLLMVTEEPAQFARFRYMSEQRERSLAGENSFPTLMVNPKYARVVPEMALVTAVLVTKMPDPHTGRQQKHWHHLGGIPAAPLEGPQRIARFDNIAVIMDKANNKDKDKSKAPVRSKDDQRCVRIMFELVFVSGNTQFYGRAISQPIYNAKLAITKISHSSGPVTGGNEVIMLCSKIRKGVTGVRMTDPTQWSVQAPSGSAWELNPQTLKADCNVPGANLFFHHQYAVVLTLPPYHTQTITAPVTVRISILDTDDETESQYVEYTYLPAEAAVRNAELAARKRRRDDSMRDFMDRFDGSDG

A further test has as its target T5, GST-Dm-Relish (Drosophila melanogaster, UniProt Q94527 99-473).
T5 sequence: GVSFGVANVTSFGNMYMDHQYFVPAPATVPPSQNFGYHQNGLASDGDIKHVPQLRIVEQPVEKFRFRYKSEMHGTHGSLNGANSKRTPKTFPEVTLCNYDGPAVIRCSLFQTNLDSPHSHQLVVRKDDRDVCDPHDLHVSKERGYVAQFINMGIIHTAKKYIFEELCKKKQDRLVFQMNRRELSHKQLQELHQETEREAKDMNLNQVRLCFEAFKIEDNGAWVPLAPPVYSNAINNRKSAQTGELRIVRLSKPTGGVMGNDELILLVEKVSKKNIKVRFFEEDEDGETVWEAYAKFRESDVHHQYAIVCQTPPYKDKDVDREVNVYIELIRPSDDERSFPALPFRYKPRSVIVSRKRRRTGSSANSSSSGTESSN

For another test, the target named is T6, GST-Aq-NF-kB (Amphimedon queenslandica, UniProt A9Y5G7 2-389).
T6 sequence: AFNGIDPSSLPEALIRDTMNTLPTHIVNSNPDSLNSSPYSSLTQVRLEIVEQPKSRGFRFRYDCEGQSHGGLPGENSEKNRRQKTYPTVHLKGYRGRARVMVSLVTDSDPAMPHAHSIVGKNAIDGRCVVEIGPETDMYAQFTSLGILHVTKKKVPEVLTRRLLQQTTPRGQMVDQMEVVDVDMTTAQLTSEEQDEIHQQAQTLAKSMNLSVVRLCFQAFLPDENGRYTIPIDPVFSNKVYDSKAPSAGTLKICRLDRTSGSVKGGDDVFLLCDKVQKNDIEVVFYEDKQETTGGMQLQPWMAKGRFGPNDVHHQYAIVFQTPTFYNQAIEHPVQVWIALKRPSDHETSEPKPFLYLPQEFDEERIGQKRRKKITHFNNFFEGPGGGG

The target in the next test is GST-Hu-p50 (Homo sapiens, UniProt P19838 7-356).
Chain of GST-Hu-p50 (P19838 7-356): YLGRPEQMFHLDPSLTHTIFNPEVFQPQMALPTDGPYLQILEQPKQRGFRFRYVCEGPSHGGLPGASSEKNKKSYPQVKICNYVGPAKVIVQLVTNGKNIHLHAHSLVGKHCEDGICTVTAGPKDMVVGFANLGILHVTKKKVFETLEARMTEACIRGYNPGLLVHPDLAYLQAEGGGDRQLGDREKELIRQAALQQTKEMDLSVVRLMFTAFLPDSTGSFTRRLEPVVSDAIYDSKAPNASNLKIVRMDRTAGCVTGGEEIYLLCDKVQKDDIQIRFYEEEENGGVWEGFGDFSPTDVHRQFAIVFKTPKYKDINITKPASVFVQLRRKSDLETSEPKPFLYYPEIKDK

With “CCGATTAACATCAAACATTCCCTTGATGTTAATCGGGTCTTGATTCGCTTGACGCTGCTG”, the binding signal came out at 2.36 z-score with GST-Ap-NF-kB RHD; 4.96 z-score in test [1]; 4.25 z-score in test [2]; 1.95 z-score with GST-Co-NF-kB; 2.37 z-score with GST-Dm-Relish; 5.41 z-score in the test with GST-Aq-NF-kB. The sequence also displayed a binding signal with GST-Hu-p50 of 3.27 z-score.

With “CCGATTAACATCAAAACTCCCCTTGATGTTAATCGGGTCTTGATTCGCTTGACGCTGCTG”, the binding signal amounted to 8.31 z-score with GST-Ap-NF-kB RHD; 7.73 z-score in test [1]; 8.37 z-score in test [2]; 4.59 z-score with GST-Co-NF-kB; 7.49 z-score in the test with GST-Dm-Relish; 7.22 z-score in the test with GST-Aq-NF-kB. In the test with GST-Hu-p50, the binding signal worked out at 6.44 z-score.

For the sequence “CCGATTAACATCAGGGGCATACCTGATGTTAATCGGGTCTTGATTCGCTTGACGCTGCTG”, the binding signal with GST-Ap-NF-kB RHD was found to be 3.84 z-score; in test [1], 4.44 z-score; in test [2] it was 1.94 z-score; in the test with GST-Co-NF-kB it was 1.44 z-score; with GST-Dm-Relish it was 3.9 z-score; with GST-Aq-NF-kB, 6.89 z-score. In addition, the binding signal with GST-Hu-p50 stood at 2.64 z-score.

Take “CCGATTAACATCAAAGTCTCCCCTGATGTTAATCGGGTCTTGATTCGCTTGACGCTGCTG”: the binding signal in the test with GST-Ap-NF-kB RHD worked out at 5.38 z-score; in test [1], 4.52 z-score; in test [2] it was 5.65 z-score; with GST-Co-NF-kB, 7.88 z-score; with GST-Dm-Relish, 1.57 z-score; with GST-Aq-NF-kB, 3.98 z-score. This sequence also displayed a binding signal in the test with GST-Hu-p50 of 3.28 z-score.

For the sequence “CCGATTAACATCAAGGGGAAAACTGATGTTAATCGGGTCTTGATTCGCTTGACGCTGCTG”, the binding signal is 7.51 z-score in the test with GST-Ap-NF-kB RHD; 8.85 z-score in test [1]; 11 z-score in test [2]; 8 z-score with GST-Co-NF-kB; 5.32 z-score with GST-Dm-Relish; 6.55 z-score in the test with GST-Aq-NF-kB. The sequence also displayed a binding signal in the test with GST-Hu-p50 of 6.9 z-score.

As for “CCGATTAACATCAGGGAAATCCCTGATGTTAATCGGGTCTTGATTCGCTTGACGCTGCTG”, the binding signal in the test with GST-Ap-NF-kB RHD was 9.75 z-score; in test [1] it was 11.4 z-score; in test [2], 9.68 z-score; with GST-Co-NF-kB, 4.02 z-score; in the test with GST-Dm-Relish, 10.3 z-score; in the test with GST-Aq-NF-kB, 10.9 z-score. The binding signal with GST-Hu-p50 came out at 7.17 z-score.

With “CCGATTAACATCAGATTCCCCCATGATGTTAATCGGGTCTTGATTCGCTTGACGCTGCTG”, the binding signal with GST-Ap-NF-kB RHD stood at 8.01 z-score; in test [1], 7.43 z-score; in test [2], 8.63 z-score; with GST-Co-NF-kB, 8.94 z-score; with GST-Dm-Relish, 5.21 z-score; with GST-Aq-NF-kB, 5.82 z-score. For the same sequence, the binding signal in the test with GST-Hu-p50 was 6.7 z-score.

For “CCGATTAACATCAACTTTCCCCCTGATGTTAATCGGGTCTTGATTCGCTTGACGCTGCTG”, the binding signal with GST-Ap-NF-kB RHD came out at 7.6 z-score; in test [1] it was 7.45 z-score; in test [2], 9.1 z-score; in the test with GST-Co-NF-kB it was 9.36 z-score; with GST-Dm-Relish it was 3.9 z-score; in the test with GST-Aq-NF-kB, 6.57 z-score. The same sequence showed a binding signal in the test with GST-Hu-p50 of 6.16 z-score.

“CCGATTAACATCACCTTTCCCCCTGATGTTAATCGGGTCTTGATTCGCTTGACGCTGCTG”: the binding signal came out at 6.53 z-score with GST-Ap-NF-kB RHD; 6.31 z-score in test [1]; 7.29 z-score in test [2]; 9.42 z-score with GST-Co-NF-kB; 2.89 z-score with GST-Dm-Relish; 4.77 z-score in the test with GST-Aq-NF-kB. This sequence had a binding signal in the test with GST-Hu-p50 of 5.65 z-score.

As to “CCGATTAACATCAGGCTTTCCCCTGATGTTAATCGGGTCTTGATTCGCTTGACGCTGCTG”, the binding signal is 6.49 z-score with GST-Ap-NF-kB RHD; 7.29 z-score in test [1]; 7.71 z-score in test [2]; 4.87 z-score with GST-Co-NF-kB; 7.38 z-score in the test with GST-Dm-Relish; 7.22 z-score with GST-Aq-NF-kB. The same sequence yielded a binding signal with GST-Hu-p50 of 4.79 z-score.

Turning to “CCGATTAACATCACGGGGATCCCTGATGTTAATCGGGTCTTGATTCGCTTGACGCTGCTG”, the binding signal with GST-Ap-NF-kB RHD worked out at 8.72 z-score; in test [1], 5.48 z-score; in test [2], 5.51 z-score; with GST-Co-NF-kB, 4.27 z-score; with GST-Dm-Relish it was 9.65 z-score; in the test with GST-Aq-NF-kB it was 5.88 z-score. The sequence also came in with a binding signal in the test with GST-Hu-p50 of 4.51 z-score.

Consider “CCGATTAACATCAATTTTCCCCGTGATGTTAATCGGGTCTTGATTCGCTTGACGCTGCTG”, for which the binding signal was found to be 6.99 z-score with GST-Ap-NF-kB RHD; 8.12 z-score in test [1]; 10.2 z-score in test [2]; 11 z-score in the test with GST-Co-NF-kB; 4.87 z-score with GST-Dm-Relish; 6.2 z-score in the test with GST-Aq-NF-kB. Besides, in the test with GST-Hu-p50, the binding signal worked out at 5.95 z-score.
